We go through four compounds from PubChem BioAssay.

Structures are written as SMILES. Results filed as inconclusive are left out. The source made the active and inactive calls. Unless noted, no rule for the calls is given here.

Assay [1] in a line: rapamycin-like changes in RPL19A-GFP expression – cell-based, S. cerevisiae, multiplex flow cytometry, primary screen (AID 1862; in the data active = percent of DMSO control GFP below about 86%;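 also: lower values mimic rapamycin by blocking the RPL19A rise seen in DMSO cells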). Particulars: S. cerevisiae RPL19A-GFP strain, flow cytometry fluorescence, 3 h; at 10 µM; stronger effect = lower value. Background: A flow cytometer gives signals particle by particle.
The nature of assay [2]: TOR pathway GLN3 branch reporter MEP2-GFP changes – S. cerevisiae, multiplex flow cytometry, primary screen (AID 1867;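 active = GFP response, as percent of the DMSO control, above the screen-wide mean plus 3 SD, about 139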;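 also: median GFP channel fluorescence of barcode-gated MEP2-GFP cells measured by flow cytometry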). Particulars: S. cerevisiae MEP2-GFP strain, 3 h, at 10 µM, stronger effect = higher value.
The nature of assay [3]: TOR pathway RTG branch CIT2 reporter changes – S. cerevisiae, GFP fusion, multiplex flow cytometry, primary screen (AID 1870;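 active = percent response above a set limit, the screen-wide mean plus 3 SD, cut at about 130% in these data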;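 also: barcoded CIT2-GFP strain pooled with four other GFP strains with rapamycin as positive control; median GFP fluorescence per well over plate mean of DMSO wells so 100% = DMSO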). Particulars: S. cerevisiae CIT2-GFP expression, 3 h, at 10 µM, stronger effect = higher value.
The nature of assay [4]: TOR pathway LAP4-GFP level changes – S. cerevisiae, multiplex flow cytometry, primary screen (AID 1873;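 active = GFP signal, as percent of the solvent control, above the screen mean plus 3 SD, about 149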). Particulars: S. cerevisiae LAP4-GFP expression, 3 h, at 10 µM, stronger effect = higher value.
Assay [5] in a line: yeast AGP1-GFP level changes, GLN3 branch – cell-based, multiplex flow cytometry, S. cerevisiae, primary screen (AID 1887;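 active = GFP signal above the screen-wide mean plus 3 SD, that is over about 124.5% of the solvent control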;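 also: AGP1-GFP fusion strain of S. cerevisiae within a five-strain barcoded multiplex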). Particulars: 3 h, at 10 µM, stronger effect = higher value.
A short description of assay [6]: reduced mouse 2C T cell binding to pMHC/ICAM-1 vesicles – MLPCN validation set, flow cytometry, LFA-1/ICAM-1 modulator project, pilot screen (AID 2523;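 active = response below a set limit, under 55% cells CD8-positive and vesicle-bound, and CD8 cells' 90th-percentile brightness under 279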;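 as to vesicle binding response: mean PE anti-B7-1 fluorescence of CD8+ cells relative to row control; 100% = QL9-loaded vesicles with DMSO vehicle in the same plate row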). Particulars: 2C mouse CD8+ T cells, at 7 µM, stronger effect = lower value; double positive events: measured here: CD8+/vesicle+ event percentage.
The target of assay [7] is Integrin beta-1 (Homo sapiens) + Integrin alpha-4 (Homo sapiens) (UniProt P13612+P05556). Description: alpha4beta1 integrin LIBS antibody binding reduction – U937 cells, HUTS-21 mAb, flow cytometry, validation set, VLA-4 allosteric modulator project, pilot screen (AID 2674;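 active = inhibition above 50%, about 3 SD of the validation set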;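 also: antibody binding induced by the VLA-4 ligand LDV present at three times its Kd; 0% = LDV ligand with antibody and no compound and 100% = antibody without LDV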). Particulars: HUTS-21 LIBS mAb binding, at 6.7 µM, stronger effect = higher value.
Assay [8] in a line: calorie-restriction mimetic ROS inhibitors, yeast – validation compound set, pilot screen (AID 2706;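 active = superoxide response below 65% of plate, a cut near 3 SD across the whole screen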;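 also: yeast exposed to compound for one week at 30 degrees C before staining; 100% = mean of all compound wells on the same plate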). Particulars: S. cerevisiae aging, superoxide DHE fluorescence; at 10 µM; stronger effect = lower value.
Assay [9] concerns the target Beta-adrenergic receptor kinase 1 (Homo sapiens) (UniProt P25098). Description: GRK2 binders displacing RNA aptamer, biochemical, validation, human GRK2, bead flow cytometry (AID 488806;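 active = aptamer binding inhibition above 30%, about 3 SD of noise from non-fluorescent compounds; inactive = inhibition at or below 30%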). Particulars: bead-bound GRK2, FAM-aptamer displacement, at 10 µM, stronger effect = higher value.
For assay [10], the target named is Beta-2 adrenergic receptor (Homo sapiens) (UniProt P07550). The assay is described as follows: agonist-induced loss of surface beta2AR – cell-based, FAP fluorogen, flow cytometry, validation set, pilot screen (AID 504459;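 active = percent response above 42, roughly 3 SD of non-fluorescent test compounds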;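 also: agonist-driven loss of surface beta2AR via internalization measured by FAP dye flow cytometry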). Particulars: Am2.2-beta2AR cells, at 10 µM, stronger effect = higher value.
Sequence of Beta-2 adrenergic receptor (Homo sapiens) (P07550 whole entry, looked up): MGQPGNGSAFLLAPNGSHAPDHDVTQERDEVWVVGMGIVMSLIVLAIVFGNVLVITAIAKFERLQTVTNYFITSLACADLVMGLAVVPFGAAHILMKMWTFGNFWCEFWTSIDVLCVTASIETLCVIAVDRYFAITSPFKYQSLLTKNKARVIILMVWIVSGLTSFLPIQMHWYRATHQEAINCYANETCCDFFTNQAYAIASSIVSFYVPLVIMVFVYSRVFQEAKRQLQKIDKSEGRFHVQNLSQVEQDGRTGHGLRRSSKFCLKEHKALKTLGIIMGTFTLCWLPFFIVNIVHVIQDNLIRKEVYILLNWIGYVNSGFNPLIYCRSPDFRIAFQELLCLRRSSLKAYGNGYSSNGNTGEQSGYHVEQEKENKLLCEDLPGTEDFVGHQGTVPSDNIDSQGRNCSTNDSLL
Assay [11] has as its target AP-2 complex subunit beta (Homo sapiens) (UniProt P63010). Description: beta-arrestin/AP2 interaction blockers – biochemical, validation set, GST-AP2 beads, flow cytometry, pilot screen (AID 504541;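 active = inhibition above 54%, about 3 SD of non-fluorescent compounds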;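 also: AP2 carries R879A mutation and is captured from E. coli lysate; bead-bound FITC arrestin peptide fluorescence measuring arrestin peptide binding to AP2; 0% = DMSO wells and 100% = excess unlabeled arrestin peptide control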). Particulars: FITC arrestin peptide, at 10 µM, stronger effect = higher value.
Assay [12] is described as follows: cytosolic pH regulators acting via V-ATPase – S. cerevisiae, pHLuorin, HTS validation (AID 504600; in the data active = response above about 15%;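 also: plate controls were DMSO for no effect and reference compound for full effect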). Particulars: V-ATPase proton transport, at 10 µM, stronger effect = higher value.
In assay [13] the test system is anti-desmoglein-3 scFv antibody binding to human DSG3. Description: blockers of pathogenic pemphigus antibody–desmoglein-3 binding – biochemical, validation compound set, bead-based, flow cytometry, pilot screen (AID 588368;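 active = binding below the plate cutoff, the plate median minus 3 SD, with a reading above zero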;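 also: signal is the median channel fluorescence of bead-bound GFP antibody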). Particulars: Protein G beads, DSG3-Fc, scFv-GFP binding, at 10 µM, stronger effect = lower value.
Assay [14] deals with Botulinum neurotoxin type F light chain protease (Clostridium botulinum). Description: Clostridium botulinum type F light chain protease inhibitors, microsphere substrate cleavage, validation (AID 588459). Particulars: multiplex microsphere protease substrate cleavage assay, flow cytometry; at 10 µM; stronger effect = higher value.
The target of assay [15] is Botulinum neurotoxin type A (Clostridium botulinum) (UniProt P0DPI0). The assay is described as follows: BoNT/A light chain protease inhibitors, biochemical, multiplex microsphere flow cytometry, validation set (AID 588460). Particulars: at 10 µM, stronger effect = higher value.
Sequence of Botulinum neurotoxin type A (Clostridium botulinum) (P0DPI0 whole entry, looked up): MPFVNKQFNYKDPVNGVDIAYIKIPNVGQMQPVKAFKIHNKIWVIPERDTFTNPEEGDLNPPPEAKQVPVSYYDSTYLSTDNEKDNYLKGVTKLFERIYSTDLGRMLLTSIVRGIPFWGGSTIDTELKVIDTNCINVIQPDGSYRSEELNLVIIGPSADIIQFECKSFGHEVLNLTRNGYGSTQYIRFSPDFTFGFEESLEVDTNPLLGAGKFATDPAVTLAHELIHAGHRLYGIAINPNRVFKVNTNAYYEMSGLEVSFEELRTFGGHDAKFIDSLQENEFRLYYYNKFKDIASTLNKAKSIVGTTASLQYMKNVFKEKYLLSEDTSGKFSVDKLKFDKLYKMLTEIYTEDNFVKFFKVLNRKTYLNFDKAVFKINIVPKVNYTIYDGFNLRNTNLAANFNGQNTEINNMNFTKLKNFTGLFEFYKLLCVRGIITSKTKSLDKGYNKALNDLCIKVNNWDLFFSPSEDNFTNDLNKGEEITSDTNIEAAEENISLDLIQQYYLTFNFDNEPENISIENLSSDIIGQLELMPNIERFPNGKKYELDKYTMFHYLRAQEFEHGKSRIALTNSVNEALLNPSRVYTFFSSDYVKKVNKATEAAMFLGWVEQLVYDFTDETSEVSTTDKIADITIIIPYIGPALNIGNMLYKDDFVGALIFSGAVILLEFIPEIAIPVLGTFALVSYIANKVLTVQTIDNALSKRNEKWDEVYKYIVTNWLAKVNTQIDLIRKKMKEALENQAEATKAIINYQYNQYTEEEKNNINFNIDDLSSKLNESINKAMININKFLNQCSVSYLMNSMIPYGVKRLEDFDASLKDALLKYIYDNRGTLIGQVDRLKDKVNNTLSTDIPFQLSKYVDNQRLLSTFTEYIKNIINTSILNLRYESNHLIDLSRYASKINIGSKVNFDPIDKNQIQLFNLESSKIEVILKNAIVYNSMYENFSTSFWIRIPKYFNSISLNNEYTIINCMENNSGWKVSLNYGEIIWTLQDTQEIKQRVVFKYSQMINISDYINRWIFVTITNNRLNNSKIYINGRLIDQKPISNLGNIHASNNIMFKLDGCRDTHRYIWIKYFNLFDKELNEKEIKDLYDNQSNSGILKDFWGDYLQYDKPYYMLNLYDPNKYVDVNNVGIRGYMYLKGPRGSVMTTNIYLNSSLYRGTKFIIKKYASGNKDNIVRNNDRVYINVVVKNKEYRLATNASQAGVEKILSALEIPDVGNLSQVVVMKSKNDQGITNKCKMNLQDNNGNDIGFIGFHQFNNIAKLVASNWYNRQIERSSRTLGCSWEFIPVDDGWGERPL
Assay [16] addresses Lethal factor (Bacillus anthracis) (UniProt P15917). Description: Bacillus anthracis lethal factor inhibition, microsphere flow cytometry protease assay, validation at 10 µM (AID 588461). Particulars: multiplex microsphere protease cleavage assay, stronger effect = higher value.
Assay [17] is described as follows: Nile Red efflux blockade in pump-expressing yeast – validation compound set, multiplex, phenotypic, pilot screen (AID 588506;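 active = efflux inhibition above 0.42, the validation set average plus 4 SD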;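 also: Nile Red retained in cells so higher fluorescence means more efflux inhibition; 0 = negative control wells and 1 = enniatin B 25 µM full block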). Particulars: S. cerevisiae pump-expressing triplex, Nile Red efflux flow cytometry; at 10 µM; stronger effect = higher value.
Assay [18] deals with ATP-binding cassette sub-family B member 6 (Homo sapiens) (UniProt Q9NP58). The assay is described as follows: blockers of ABCB6-driven porphyrin uptake – K562-ABCB6 cells, flow cytometry, validation set, pilot screen (AID 588550;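 active = inhibition above the screen-wide mean plus 3 SD, about 51%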;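 also: 0% = DMSO wells and 100% = benzethonium chloride 70 µM positive control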). Particulars: K562-ABCB6 porphyrin accumulation, 1 h, at 10 µM, stronger effect = higher value.
Sequence of ATP-binding cassette sub-family B member 6 (Homo sapiens) (Q9NP58 whole entry, looked up): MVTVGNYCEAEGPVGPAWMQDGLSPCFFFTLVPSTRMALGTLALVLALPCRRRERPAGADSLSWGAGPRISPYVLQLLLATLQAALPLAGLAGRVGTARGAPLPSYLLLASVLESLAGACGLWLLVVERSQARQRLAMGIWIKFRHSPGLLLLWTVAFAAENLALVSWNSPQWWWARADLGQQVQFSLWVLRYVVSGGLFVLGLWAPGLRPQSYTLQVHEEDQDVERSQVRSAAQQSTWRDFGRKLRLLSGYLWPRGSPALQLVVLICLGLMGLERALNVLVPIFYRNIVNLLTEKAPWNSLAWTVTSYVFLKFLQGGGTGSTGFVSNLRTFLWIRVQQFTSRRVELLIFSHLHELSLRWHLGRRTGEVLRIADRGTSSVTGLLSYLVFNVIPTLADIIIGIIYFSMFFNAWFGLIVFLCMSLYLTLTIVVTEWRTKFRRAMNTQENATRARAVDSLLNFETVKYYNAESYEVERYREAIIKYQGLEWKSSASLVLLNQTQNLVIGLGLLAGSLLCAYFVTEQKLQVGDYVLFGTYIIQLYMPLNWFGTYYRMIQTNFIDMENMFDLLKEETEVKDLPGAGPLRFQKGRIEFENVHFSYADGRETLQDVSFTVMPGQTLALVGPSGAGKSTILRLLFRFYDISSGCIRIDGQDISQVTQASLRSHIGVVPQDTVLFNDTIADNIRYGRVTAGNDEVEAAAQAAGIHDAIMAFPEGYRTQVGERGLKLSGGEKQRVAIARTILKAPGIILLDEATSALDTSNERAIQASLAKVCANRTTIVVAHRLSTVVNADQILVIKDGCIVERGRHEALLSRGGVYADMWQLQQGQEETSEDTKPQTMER
A short description of assay [19]: AML differentiation inducers, ER-HoxA9 marrow cells – cell-based, GFP/MAC1 double positive, flow cytometry, validation set, primary screen (AID 588685;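 active = differentiation response of at least 50%, scaled between solvent and reference control, from cells with both markers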;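 also: compound exposure lasts four days before antibody staining and flow analysis; 0% = DMSO wells and 100% = 5 µM fulvestrant positive control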). Particulars: stronger effect = higher value.

Sequence of Lethal factor (Bacillus anthracis) (P15917 whole entry, looked up): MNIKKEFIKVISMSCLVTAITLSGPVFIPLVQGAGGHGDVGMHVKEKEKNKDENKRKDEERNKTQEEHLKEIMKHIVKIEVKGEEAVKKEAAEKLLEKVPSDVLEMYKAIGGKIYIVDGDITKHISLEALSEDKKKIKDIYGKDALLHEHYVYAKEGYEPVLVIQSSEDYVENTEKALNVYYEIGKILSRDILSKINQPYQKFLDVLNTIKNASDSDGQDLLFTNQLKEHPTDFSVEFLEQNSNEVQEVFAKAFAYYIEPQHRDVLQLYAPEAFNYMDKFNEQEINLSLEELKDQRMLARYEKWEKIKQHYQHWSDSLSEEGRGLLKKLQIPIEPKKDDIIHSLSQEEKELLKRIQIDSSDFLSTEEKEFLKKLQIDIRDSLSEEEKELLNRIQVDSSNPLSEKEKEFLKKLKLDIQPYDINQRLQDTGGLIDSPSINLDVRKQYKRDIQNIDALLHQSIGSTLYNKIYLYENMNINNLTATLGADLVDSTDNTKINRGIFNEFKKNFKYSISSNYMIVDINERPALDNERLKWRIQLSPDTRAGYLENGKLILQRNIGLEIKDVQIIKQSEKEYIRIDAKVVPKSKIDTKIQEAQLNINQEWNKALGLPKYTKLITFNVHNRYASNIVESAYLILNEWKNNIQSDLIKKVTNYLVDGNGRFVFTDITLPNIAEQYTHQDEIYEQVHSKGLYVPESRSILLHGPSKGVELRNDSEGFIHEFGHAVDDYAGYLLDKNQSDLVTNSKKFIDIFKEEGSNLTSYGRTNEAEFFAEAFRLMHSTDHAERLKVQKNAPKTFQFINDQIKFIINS
Sequence of Beta-adrenergic receptor kinase 1 (Homo sapiens) (P25098 whole entry, looked up): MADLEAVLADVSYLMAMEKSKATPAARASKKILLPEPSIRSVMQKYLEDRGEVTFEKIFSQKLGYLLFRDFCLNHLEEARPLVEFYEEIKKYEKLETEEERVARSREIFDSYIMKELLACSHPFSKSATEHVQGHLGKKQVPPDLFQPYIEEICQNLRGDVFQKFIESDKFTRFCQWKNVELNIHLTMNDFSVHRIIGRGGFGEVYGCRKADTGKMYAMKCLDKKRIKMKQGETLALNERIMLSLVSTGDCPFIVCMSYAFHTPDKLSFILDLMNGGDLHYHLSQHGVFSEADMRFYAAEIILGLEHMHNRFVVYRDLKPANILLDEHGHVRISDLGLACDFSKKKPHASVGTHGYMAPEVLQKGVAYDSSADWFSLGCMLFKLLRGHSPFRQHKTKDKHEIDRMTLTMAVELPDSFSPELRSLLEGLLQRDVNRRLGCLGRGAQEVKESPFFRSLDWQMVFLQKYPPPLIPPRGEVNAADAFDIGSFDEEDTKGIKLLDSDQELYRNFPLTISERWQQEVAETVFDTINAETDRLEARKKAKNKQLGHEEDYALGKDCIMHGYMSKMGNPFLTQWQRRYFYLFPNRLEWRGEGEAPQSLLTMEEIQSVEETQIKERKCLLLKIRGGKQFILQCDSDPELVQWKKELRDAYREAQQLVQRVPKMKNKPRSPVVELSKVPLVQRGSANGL
Sequence of AP-2 complex subunit beta (Homo sapiens) (P63010 whole entry, looked up, one chain of several): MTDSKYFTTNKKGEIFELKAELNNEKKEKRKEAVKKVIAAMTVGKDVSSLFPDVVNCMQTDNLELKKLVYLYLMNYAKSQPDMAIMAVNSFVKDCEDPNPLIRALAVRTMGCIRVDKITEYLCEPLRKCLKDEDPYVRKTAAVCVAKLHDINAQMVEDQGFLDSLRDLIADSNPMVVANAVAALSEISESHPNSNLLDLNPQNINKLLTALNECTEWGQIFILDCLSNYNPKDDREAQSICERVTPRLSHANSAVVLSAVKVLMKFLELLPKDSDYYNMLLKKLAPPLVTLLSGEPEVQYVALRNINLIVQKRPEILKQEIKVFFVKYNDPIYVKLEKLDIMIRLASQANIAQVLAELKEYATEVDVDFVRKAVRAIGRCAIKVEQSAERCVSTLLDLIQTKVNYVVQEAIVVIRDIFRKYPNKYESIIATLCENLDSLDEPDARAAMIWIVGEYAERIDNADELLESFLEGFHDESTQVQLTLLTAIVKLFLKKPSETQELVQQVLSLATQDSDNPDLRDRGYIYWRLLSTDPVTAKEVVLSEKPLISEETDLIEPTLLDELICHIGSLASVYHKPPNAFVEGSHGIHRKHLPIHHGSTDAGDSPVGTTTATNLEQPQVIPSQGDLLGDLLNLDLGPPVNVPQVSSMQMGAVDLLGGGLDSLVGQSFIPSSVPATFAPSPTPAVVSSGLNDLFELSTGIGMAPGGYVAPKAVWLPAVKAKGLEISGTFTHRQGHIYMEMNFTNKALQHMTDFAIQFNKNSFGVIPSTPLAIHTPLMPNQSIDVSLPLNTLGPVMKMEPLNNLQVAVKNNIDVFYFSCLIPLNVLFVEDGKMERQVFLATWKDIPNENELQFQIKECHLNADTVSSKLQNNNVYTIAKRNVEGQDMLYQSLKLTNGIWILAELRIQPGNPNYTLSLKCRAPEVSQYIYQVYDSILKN

Turning to `C[C@H]1CC[C@@]2(C)[C@@H](CC[C@@H]3[C@@H]2CC[C@]2(C)[C@@H](O)CC[C@@H]32)C1`, the percent of DMSO control GFP in [1] is 99.9% (inactive). The GFP response vs DMSO in assay [2] was 103% (inactive); in assay [4] it was 137% (inactive). For the same compound, in [3], the percent response of DMSO control was 92% (inactive). Besides, in assay [5], the GFP response, % of DMSO is 102% (inactive). In [6], this compound displayed a double positive events of 61%. In addition, in assay [6], the vesicle binding response was 376% (inactive). Also, the inhibition (in general, the relative decrease from the control value, in per cent) in assay [7] is 6.4% (inactive); in [11], -8.56% (inactive); in assay [14], 2% (inactive); in assay [15], 1.1% (inactive); in assay [16], -4.7% (inactive); in assay [18] it was -3% (inactive). For the same compound, in assay [8], the superoxide response (% of plate) was 97.5% (inactive). Further, the aptamer binding inhibition in [9] was 0% (inactive). Moreover, the response in [10] was 8.67% (inactive); in [12], 1.08% (inactive). For the same compound, in assay [13], the binding (% of control) is 99.5% (inactive). Also, in assay [17], the efflux inhibition (fraction of control) was -0.03 (inactive). In addition, in assay [19], the differentiation response is -8.8% (inactive).
As to `O=c1[nH]c(=S)n(-c2ccccc2)c(O)c1/C=N/N1CCCCC1c1cccnc1` (stereo not given), the percent of DMSO control GFP in [1] is 101% (inactive). Further, the GFP response vs DMSO in assay [2] is 100% (inactive); in assay [4], 84.8% (inactive). Moreover, the percent response of DMSO control in assay [3] is 90.8% (inactive). Moreover, the GFP response, % of DMSO in assay [5] is 93% (inactive). Moreover, the double positive events in assay [6] turned out to be 64%. For the same compound, the vesicle binding response in assay [6] is 885% (inactive). Also, the inhibition is -37.8% (inactive) in assay [7]; 1.04% (inactive) in assay [11]; -0.8% (inactive) in assay [14]; 0.8% (inactive) in assay [15]; -6.8% (inactive) in assay [16]; 0% (inactive) in assay [18]. Besides, in assay [8], the superoxide response (% of plate) is 100% (inactive). Further, the aptamer binding inhibition in assay [9] was 4% (inactive). In addition, the response was 0.69% (inactive) in [10] and 4.77% (inactive) in assay [12]. The binding (% of control) in assay [13] was 100% (inactive). Moreover, in assay [17], the efflux inhibition (fraction of control) is -0.04 (inactive). Also, the differentiation response in [19] was 4.15% (inactive).
Regarding `CC(C)C(=O)Nc1ccc(S(=O)(=O)N2CC3CC(C2)c2cccc(=O)n2C3)cc1` (stereo not given), the percent of DMSO control GFP in [1] is 97.4% (inactive). The GFP response vs DMSO in assay [2] is 95.2% (inactive); in assay [4] it was 86.3% (inactive). Moreover, in [3], the percent response of DMSO control is 104% (inactive). Moreover, in assay [5], the GFP response, % of DMSO was 93.1% (inactive). Also, in assay [6], the double positive events turned out to be 58.5%. Besides, in assay [6], the vesicle binding response is 184% (inactive). Also, the inhibition is -5.89% (inactive) in assay [7]; 10.6% (inactive) in assay [11]; 4.8% (inactive) in assay [14]; 0.5% (inactive) in assay [15]; 0.3% (inactive) in [16]; 2% (inactive) in [18]. Also, the superoxide response (% of plate) in assay [8] is 106% (inactive). The aptamer binding inhibition in assay [9] was 3% (inactive). In addition, the figures for the response in [10] and in assay [12] were -5.34% (inactive) and -0.52% (inactive), respectively. Also, the binding (% of control) in [13] is 100% (inactive). Moreover, in [17], the efflux inhibition (fraction of control) is -0.24 (inactive). Also, the differentiation response in assay [19] is 13.6% (inactive).
In the case of `c1ccc2c(c1)[nH]c1cnccc12`, in assay [1], the percent of DMSO control GFP is 102% (inactive). Also, the GFP response vs DMSO is 97.2% (inactive) in assay [2] and 88.1% (inactive) in assay [4]. Besides, the percent response of DMSO control in [3] was 104% (inactive). Moreover, the GFP response, % of DMSO in [5] was 95.9% (inactive). In assay [6], this compound showed a double positive events of 62.8%. The vesicle binding response in assay [6] was 961% (inactive). For the same compound, the inhibition in [7] was -18.1% (inactive); in [11] it was -7.59% (inactive); in assay [14], 5.3% (inactive); in [15] it was 2.5% (inactive); in assay [16], -4.7% (inactive); in assay [18], 0% (inactive). Moreover, in assay [8], the superoxide response (% of plate) is 99.7% (inactive). Besides, in assay [9], the aptamer binding inhibition is 0% (inactive). The response in assay [10] is -10.7% (inactive); in assay [12], -0.12% (inactive). Further, the binding (% of control) in assay [13] was 96.1% (inactive). Further, the efflux inhibition (fraction of control) in [17] is 0.14 (inactive). Also, the differentiation response in [19] is 2.2% (inactive).
